# Screening data from PubChem.
# FBPA coupling cs: counter-screen for Giardia aldolase inhibitors: coupling enzyme system; coupling enzyme system counterscreen, AmpLite Red fluorescence; activity change, negative = inhibition, % at 58.2 µM, hits read low; hit rate 0.67% among 290,000; in the data active means activity change below about -30%
#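 Counterscreen lacking aldolase: glyceraldehyde-3-phosphate coupling-enzyme reagent preincubated 10 min at RT with compound (at 57.5 uM final), then substrate/coupling system with AmpLite Red added; fluorescence read at 525/598 nm after 20 min RT.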
# Tau fluor cs: counter-screen for tau fibril formation inhibitors; hit rate 0.93% among 280,000; tau K18 P301L Alexa594 fluorescence, heparin fibrillization; Potency, µM (doses to about 57.7 µM), without a hit: at the top dose activity change, negative = decrease; further: potency means the concentration at half of the fitted maximal effect; nearly all actives have a fitted effect of over 55% in size
#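 Human tau K18 P301L (15 uM unlabeled, 0.24 uM Alexa 594-labeled) in 100 mM sodium acetate pH 7 with 20 uM heparin, 6 hr at 37 C. ThT 30 uM added, 1 hr ambient; Alexa 594 FP and total fluorescence read at 555/632 nm.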
# Tau ThT inhib: inhibitors of human tau fibril formation, thioflavin T binding. P10636. recombinant tau K18 P301L, heparin-induced fibrillization, ThT fluorescence. Potency, µM (highest dose often 57.4 µM), inactives show top-dose activity, negative = inhibition, usual class: inhibitors. hit rate 2.1% among 270,000. AID 1460; further: potency means the concentration at half of the fitted maximal effect; nearly all actives have a fitted effect of over 55% in size
# Target sequence (P10636 561-689 P618L limits assumed): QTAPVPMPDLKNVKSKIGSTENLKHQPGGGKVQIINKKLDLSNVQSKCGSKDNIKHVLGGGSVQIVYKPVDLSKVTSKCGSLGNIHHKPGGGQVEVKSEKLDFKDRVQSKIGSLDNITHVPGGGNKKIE
#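 In this qHTS, human K18 P301L tau is incubated with compound and heparin for 6 hr at 37 C, and Thioflavin T fluorescence then reports fibril load.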
# JMJD2E inh: blocks human JMJD2E demethylase activity; Potency, µM (highest dose often 57.1 µM), for inactives: at the highest dose activity change, negative = inhibition, hits mostly inhibitors; JMJD2E catalytic domain, FDH-coupled NADH fluorescence (FDH is formaldehyde dehydrogenase); hit rate 1.6% among 230,000; active means well fitted inhibition curve with a large enough effect, not every such curve was filed as active; inconclusive means small, poorly fitted or top-dose-only effect, or another doubt; inactive means no such curve, though single readings can be large or run the other way;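 further: potency means the concentration at half of the fitted maximal effect; 0% = wells with enzyme and -100% = buffer wells without enzyme; nearly all actives have a fitted effect of over 50% in size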
# Target sequence (B2RXH2 1-337 limits assumed): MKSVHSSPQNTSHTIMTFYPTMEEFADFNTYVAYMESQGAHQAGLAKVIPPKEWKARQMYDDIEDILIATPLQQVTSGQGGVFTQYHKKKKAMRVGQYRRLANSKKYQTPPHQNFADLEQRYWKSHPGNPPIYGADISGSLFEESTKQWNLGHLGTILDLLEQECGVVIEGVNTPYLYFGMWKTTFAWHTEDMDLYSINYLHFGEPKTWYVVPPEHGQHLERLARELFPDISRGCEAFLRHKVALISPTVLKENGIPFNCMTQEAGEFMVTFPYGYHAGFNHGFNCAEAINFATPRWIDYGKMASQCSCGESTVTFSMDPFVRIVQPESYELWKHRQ
# Tau fibril FP: inhibitors of human tau fibril formation. P10636. K18 P301L tau heparin fibrillization, Alexa594 FP, 6 h. Potency, µM (titrated, usually from 57.7 µM), inactives show at the top dose activity, negative = inhibition, usual class: inhibitors. hit rate 0.39% among 280,000. AID 1468; further: potency means the concentration at half of the fitted maximal effect; nearly all actives have a fitted effect of over 55% in size
#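 Heparin (20 uM) drove fibril formation of recombinant tau K18 P301L, 15 uM unlabeled with 0.24 uM Alexa 594 label, for 6 hr at 37 C in 100 mM sodium acetate pH 7. Fluorescence polarization (555/632 nm) read 1 hr after 30 uM ThT.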
# Sfp inh: Sfp phosphopantetheinyl transferase inhibition; Potency, µM, for the others: largest response in the series, negative = inhibition, actives largely listed as inhibitors; AID 1490; Biochemical Sfp PPTase activity, qHTS; hit rate 3.5% among 310,000;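 further: the enzyme is Sfp with the accession as filed and its product quenches rhodamine fluorescence; potency means the concentration at half of the fitted maximal effect; 0% = enzyme reaction without inhibitor and -100% = no enzyme wells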
#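 After 15 min at room temperature with compound, 15 nM Sfp received 5 uM rhodamine-CoA plus 12.5 uM BHQ-2-ybbR (50 mM Hepes pH 7.6, 10 mM MgCl2). Rate came from the fluorescence difference over 30 min, ex 525/em 598 nm.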
# An asterisk follows results filed as active; ? = inconclusive; / = not tested or not shown; [ ] = dose if it differs, or a comment. This is a sample that favours compounds with a hit; in the whole collection about 5.3% have one here. Unless noted, the call rests on the fitted dose curve; in most records, active means well fitted curve in the direction sought with a large enough effect; inconclusive means small, poorly fitted or top-dose-only effect, or another doubt; inactive means no such curve, though single readings can be large; an effect the other way counts as inactive or inconclusive. Unless noted, on the % scale 0 is the no-effect control and ±100 the full control effect.
SMILES,FBPA coupling cs,Tau fluor cs,Tau ThT inhib,JMJD2E inh,Tau fibril FP,Sfp inh
O=C(c1cccs1)N1N=C(c2ccccc2)CC1c1ccc(O)cc1 (centres undefined),1.5,?,-7.8%,85.8%,?,20µM*
COCCn1c(C)cc(C2=NNC(=Nc3ccccc3F)SC2)c1C,-5.7,-22.9%,?,25.1µM*,-5.4%,35.5µM*
C=CCSc1nc2c(c(=O)[nH]c(=O)n2C)n1CC,0.0,-1.5%,?,-9.8%,-13.9%,14.1µM*
Cn1nc(-c2ccc(OCC(=O)Nc3ccc(Cl)cc3)cc2)c2ccccc2c1=O,/,-27.3%,7.8%,/,?,/
CCOc1cc(/C=C2/C(=O)ON=C2C)ccc1O,-0.7,/,/,/,/,-19.4%
COc1ccc2[nH]c3c(N4CCN(Cc5ccc6c(c5)OCO6)CC4)ncnc3c2c1,-0.1,20µM*[quencher],?,?,?,-5.0%
CCC(CC)c1nnc(NC(=O)c2cc(C(=O)OC)cc([N+](=O)[O-])c2)s1,4.4,-16.7%,-5.0%,1.1%,7.1%,44.7µM*
O=C(/C=C\c1ccco1)Nc1cc([N+](=O)[O-])ccc1F,1.4,-2.7%,-9.2%,-19.7%,-9.9%,-6.2%
COc1ccc2[nH]c(=O)c(CN(Cc3ccccc3OC)Cc3nnnn3CC3CCCO3)cc2c1 (centres undefined),-25.2,-9.5%,-5.8%,?,3.7%,?
CSc1ccc(CCNc2ncnc3onc(-c4ccc(Cl)cc4)c23)cc1,/,-29.6%,-5.9%,/,-11.1%,/
CN1C=CC(=C2C=CN(C)C=C2)C=C1,-5.0,/,/,/,/,-10.8%
Cc1noc(NS(=O)(=O)c2ccc(NC(=O)Nc3ccc(Cl)c(Cl)c3)cc2)c1C,8.2,11.2µM*[quencher],?,4.0%,?,-9.8%
CC(=N/O)/C(C)=N\NC(=O)c1ccccn1,-0.7,0.5%,-4.2%,3.2%,4.5%,?
COc1ccccc1Nc1nc(-c2sc(NC(=O)c3ccccc3)nc2C)cs1,-2.4,?,?,2.5%,6.9%,1.3%
C#CCOCCOCCOCCNc1nc(N2CCN(C(=O)[C@H](CCCCN)n3cc([C@@H](N)C(C)CC)nn3)CC2)nc(N2CCN(C(=O)[C@H](CCCCN)n3cc([C@@H](N)CO)nn3)CC2)n1 (some centres undefined),4.8,10.1%,-2.3%,20µM*,0.4%,3.3%
Cc1ccc(C(=O)[C@@H]2[C@H]3C4COC(O4)C(=O)[C@@H]3[C@H]3C=Cc4ccccc4N32)cc1 (some centres undefined),-19.4,?,22.4µM*,-21.3%,?,-27.6%
COc1cc(/C=N/Nc2ccc3ccccc3c2)ccc1OC(=O)c1ccco1,-0.8,12.6µM*[quencher],12.6µM*,20µM*,-7.6%,-10.8%
CCOC(=O)N/N=C1/C[C@@H](O)[C@@H](O)[C@@H]2[C@@H]3C(=O)N(C(C)(C)C)C(=O)[C@H]3CC[C@@H]12,0.2,-10.2%[11.6 µM],-8.7%[11.5 µM],/,-1.9%[11.6 µM],4.5%
Cc1nc2ccc(NC(=O)COc3ccccc3C)cc2s1,-7.2,-10.2%,?,-16.4%,-1.9%,31.6µM*
O=c1c2cn[nH]c2[nH]c(=S)n1-c1ccccc1Cl,-0.7,0.2%,1.6%,?,3.4%,56.2µM*
CC(=O)c1ccc(N2CCN(S(=O)(=O)c3ccc4[nH]c5c(c4c3)CCCCC5)CC2)cc1,/,?,-13.1%,/,-7.4%,/
CCOCCCN1C(=O)c2[nH]nc(-c3ccccc3O)c2C1c1ccc(CC)cc1 (centres undefined),/,?,-14.6%,/,2.8%,/
O=C(CSc1cccc[n+]1[O-])CSc1cccc[n+]1[O-],0.9,-10.1%,-9.0%,?,-9.0%,?
COc1cccc(CNC(=O)c2cc(-c3ccc(Cl)cc3)n[nH]2)c1,/,-12.4%,?,/,?,/
